ABCB6 inh MLPCN: ABCB6 transporter inhibitors, primary screen, K562-ABCB6 cells, flow cytometry, MLPCN library | K562-ABCB6 porphyrin accumulation, 1 h; stronger effect = lower value | 360,000 tested, 0.19% active | ATP-binding cassette sub-family B member 6 (Homo sapiens), Q9NP58 | fluorescence ratio to DMSO, % at 10 µM;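 active means fluorescence ratio to DMSO below 75%, the collection mean minus 3 SD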;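 further: signal is porphyrin accumulated inside mitochondria; 100% equals median channel fluorescence of DMSO control wells; lower ratio means ABCB6 inhibition with less porphyrin fluorescence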
PG9 binder: binders of HIV-1 gp120 antibody PG9, primary screen, biochemical, TR-FRET. HIV-1 gp120 / PG9 antibody interaction. TR-FRET gp120-PG9 antibody binding. inhibition, % at 6.7 µM. 360,000 tested, 0.43% active; in the data active means inhibition above about 8.5%
Granule exo inh: LAMP-1 surface exposure blockers, TALL-104 cells – cell-based, flow cytometry, MLPCN library, primary screen; TALL-104 LAMP-1 surface exposure; cells stimulated with thapsigargin and PMA; inhibition, % at 10 µM; 360,000 tested, 0.66% active;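 active means inhibition above about 55%, limit read from the data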
NR1D1 modulator: modulators of Rev-erb alpha DNA binding, primary screen, biochemical, FITC-DNA, fluorescence polarization, uHTS. Nuclear receptor subfamily 1 group D member 1 (Homo sapiens), P20393. Rev-erbα–FITC-DNA binding, 90 min. activity, % at 10 µM. 370,000 tested, 0.79% active. AID 1259318, 2017;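 active means activity above about 14%, limit read from the data; passing the limit was not always enough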;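 further: 0% = DMSO wells with 35 nM protein and 100% = DMSO wells with 750 nM protein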
VLA-4 inh: inhibition in human VLA-4 binding assay, primary screen, VLA-4 allosteric modulator project, MLPCN library, flow cytometry, VLA-4 expressing cells; ligand binding flow cytometry; 330,000 tested, 0.2% active; inhibition, % (about 7 µM as worked out from the volumes in the protocol); in the data active means inhibition above about 50%
NR1D1 mod conf: modulators of Rev-erb alpha DNA binding, confirmation, biochemical, FITC-DNA, fluorescence polarization, single point; 3,000 tested, 61% active; AID 1259319, 2017; activation, % at 25 µM; 90 min; shares compounds with NR1D1 modulator;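 active means activation at or above a set limit, or at least 3 SD above the negative control mean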;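 further: 0% = 35 nM protein with DMSO and 100% = 750 nM protein high control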
RORg counter: modulation of RORgamma DNA binding, dose response, counter-screen for Rev-erb alpha modulator project, biochemical, fluorescence polarization, FITC-DNA; purified RORgamma protein-FITC-DNA binding; shares compounds with NR1D1 modulator; IC50, µM; 910 tested, 8% active; AID 1259320, 2017;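 active means Compounds whose fitted half-maximal concentration for disrupting protein-DNA binding is below 10 micromolar; the record names Rev-erb in its text, so the target is in doubt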
* hit, by the source's call; i = inactive; x = no result shown. The list is not random: actives were taken first. Their share in the collection is about 2%.

SMILES | ABCB6 inh MLPCN | PG9 binder | Granule exo inh | NR1D1 modulator | VLA-4 inh | NR1D1 mod conf | others
O=C(Nc1cccnc1)c1ccc(CSc2ccc(Cl)cc2)o1 | x | 1 | x | 2 | x | x
CCCCCCc1nc2c(=O)[nH]c3ccccc3c2o1 | 87 | 2 | 2 | 52* | 13 | 11
CCc1cc2ccc(C)cc2nc1SCC(=O)Nc1cc(C)on1 | 97 | 5 | -14 | 17* | 2 | 9
Cc1ccc(C(=O)CNc2cccc([N+](=O)[O-])c2)cc1 | 100 | -3 | -1 | 15* | 1 | -2
COc1cc(C(=O)Nc2cccc(-c3nc4cc(C)ccc4o3)c2)cc(OC)c1OC | 99 | 1 | -4 | 61* | 2 | 54* | RORg counter=>40
CC1CCc2sc(C(=O)Nc3nnc(SCc4ccc(F)cc4)s3)cc2C1 (configuration not stated) | 104 | 8 | 2 | 30* | 13 | 17
C/C(=N\NC(=S)NCCc1ccccc1)c1cccs1 | 96 | 1 | -3 | 10 | 13 | x
CCOc1ccc2noc3c2c1C(=O)c1ccccc1-3 | 299 | -8 | -1 | -4 | -443 | x
O=C(NC1CCCN(c2ccc(C(F)(F)F)cn2)C1)c1cc(Cl)ccc1F (configuration not stated) | 104 | 0 | 13 | 20* | 10 | 13
O=S(=O)(/N=C(/Nc1nc2ccccc2s1)c1ccccc1)c1ccc(F)cc1 | 99 | 1 | -6 | 19* | x | -3
CC(C)NC(=O)/C(C#N)=C\c1ccc(N(C)C)o1 | 97 | -30 | 0 | 15* | -1 | 12
O=[N+]([O-])/C=C/c1cn(Cc2ccccc2)c2ccccc12 | 100 | 0 | 18 | -2 | 18 | x
Cc1ccc(-n2c(SCC(=O)c3ccccc3Br)nnc2-c2ccncc2)cc1 | x | x | x | -3 | x | x
COc1ccc(CC(N)c2csc(NC(=O)c3ccc(OC)cc3)n2)cc1 (configuration not stated) | 95 | 1 | -5 | 2 | x | x
NC(=O)c1nsc(C(=O)N(Cc2ccco2)C(C(=O)NCc2ccc(F)cc2)c2ccc(O)cc2)c1N (configuration not stated) | 110 | -1 | 32 | -6 | -9 | x
Cc1cccc(N/N=C/c2ccc(O)c(O)c2O)c1 | 96 | 1 | -2 | 3 | 9 | x
Cc1ccc(C(C)C)c(OCCCN2C(=O)NC(C)(C)C2=O)c1 | 102 | 1 | -3 | 5 | -16 | x
O=C(Nc1c(-c2ccc(C(F)(F)F)cc2)nc2ncccn12)c1ccccc1 | x | x | x | -4 | x | x
COc1ccccc1-c1cc(-c2ccccc2)nc(SC(C(N)=O)c2ccccc2)c1C#N (configuration not stated) | 93 | 8 | 0 | 39* | 13 | 20*
CC1CN(CCOc2cccc(Oc3ccccc3)c2)CC(C)O1 (configuration not stated) | 101 | 0 | 16 | -1 | 6 | x
Cn1cncc1C#Cc1ccc2cc(C3(O)CCCCC3)oc(=O)c2c1 | 114 | 1 | -10 | 70* | -191 | 43* | RORg counter=>40
NC(=O)c1ccc(NC(=O)COC(=O)C2(c3cccc(F)c3)CCCC2)cc1 | 95 | 0 | -2 | 2 | 18 | x
O=C(NCc1ccccn1)c1ccc(Cn2c(=S)[nH]c3ccc(Br)cc3c2=O)cc1 | 100 | -1 | -2 | 42* | 4 | 35* | RORg counter=>40
Cc1cc(Br)c2nc(-c3ccccc3)c(Cc3cccc(Cl)c3)n2c1 | 129 | 8 | 6 | 27* | x | 15*
Cc1ccc(OCCOc2c(Cl)cc(Cl)cc2Cl)c([N+](=O)[O-])n1 | x | x | x | -3 | x | x

Screening results from PubChem.
